Among all 360,000 compounds or so, about 3,500 (0.97%) were called active. This is one part of a sample in which actives are shown more often than they occur. Values without a mark were called inactive.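 Rule for the calls: active = activation above a per-plate cutoff, the mean activation of sample wells on that plate plus 3 SD (cut at about 8% in these data); inactive = the rest.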

The target of the assay is Melanocortin receptor 4 (Homo sapiens) (UniProt P32245). Put plainly: MC4R agonists recruiting beta-arrestin, primary screen, cell-based, luminescence, agonist arm of biased-ligand search (AID 540308). The settings on record: U2OS MC4R beta-arrestin complementation, at 8.9 µM, stronger effect = higher value, percent of melanotan II response, DMSO zero.
Sequence of Melanocortin receptor 4 (Homo sapiens) (P32245 whole entry, looked up): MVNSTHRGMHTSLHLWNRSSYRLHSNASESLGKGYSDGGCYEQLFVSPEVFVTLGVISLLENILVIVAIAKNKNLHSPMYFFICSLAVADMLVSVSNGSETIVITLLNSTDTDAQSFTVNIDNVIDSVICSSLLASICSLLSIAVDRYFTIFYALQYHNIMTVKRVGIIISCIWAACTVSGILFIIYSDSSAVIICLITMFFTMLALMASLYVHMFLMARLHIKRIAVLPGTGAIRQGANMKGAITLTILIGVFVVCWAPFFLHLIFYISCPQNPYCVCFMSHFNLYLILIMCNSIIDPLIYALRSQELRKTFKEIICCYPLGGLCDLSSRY
With `Cc1ccc2nc(-c3ccncc3)cc(C(=O)Nc3ccc(OC(F)F)cc3)c2c1`, the activation is 13.6% (active). Under `CCOc1ccc(CNC(=O)C2CCCN(c3nnc(C)c4c(C)n(-c5ccccc5)nc34)C2)cc1` (centres undefined) stands 5.34%. In the case of `CC(=O)c1ccc(NC(=O)c2sc3nc4n(c(=O)c3c2C)CCCCC4)cc1` it was -2.88%; in that of `COc1ccc(C(=O)N2CCCCC2c2cc(C(=O)Nc3ccc(F)c(Cl)c3)no2)cc1` (centres undefined), 2.26%; in that of `COc1ccccc1Nc1ncnc2c1oc1ccccc12`, 0.07%. Take `Cc1ccc(NC(=O)NC(=O)N(C2CCCCC2)S(=O)(=O)c2ccccc2)cc1`: the activation is 9.21% (active). Under `COc1ccc(CCNC(=O)Nc2ccc3c(c2)c(=O)n(C)n3C)cc1OC` stands 1.3%; under `C=CCn1c(SCCOc2ccc(OC)cc2)nnc1C(NC(=O)c1ccc(OC)cc1)C(C)C` (centres undefined), 2.5%. In the case of `COC(=O)c1cc(C(=O)N(Cc2ccccc2)c2ccccn2)cc([N+](=O)[O-])c1`, the activation is 2.05%. As to `CCN(c1ccccc1)S(=O)(=O)c1ccc(C(=O)Nc2nccs2)cc1`, the activation is 8.9% (active). In the case of `O=C(NCc1ccc(F)cc1)c1cc(C2CCCCN2C(=O)c2cccs2)on1` (centres undefined) it was -0.1%; in that of `COCCCNc1ccn2nc(-c3ccc(CC(C)C)cc3)cc2n1`, 1.85%. Turning to `CC(=O)c1ccc(Nc2nc(C(N)c3ccccc3Cl)cs2)cc1` (centres undefined), the activation was -0.98%.

As to `CC(=O)Oc1ccc(NC(=O)CCC2CCCCC2)c(C(=O)O)c1`, the activation was 0.62%.

Turning to `CCOC(=O)C1(C)CCCN(C(=O)c2ccc(F)c(Cl)c2)C1` (centres undefined), the activation was -0.39%.

Regarding `CC(c1ccco1)N(C(=O)Nc1ccccc1)C1CCCCC1` (centres undefined), the activation was -3.36%.

`O=C(NCc1cccnc1)c1ccc2nc([C@@H]3O[C@H](CO)[C@H](O)[C@H](O)[C@H]3O)[nH]c2c1`: the activation was -1.52%. Regarding `Cn1cccc1C(=O)NNC(=O)COc1ccc(Br)cc1`, the activation was -1.12%. Under `COCCNc1ncnc2c1ncn2[C@H]1CN(CCN2CCOCC2)C[C@@H](CO)O1` stands -1.53%.

`CCc1ccc2c(c1)NC(=O)C2(C)Cc1ccc(OC(F)(F)F)cc1` (centres undefined): the activation was -0.4%. Regarding `CC1(C(=O)NCc2ccc3c(c2)OCO3)CCN1CCc1ccccc1` (centres undefined), the activation was 1.41%.

Consider `COc1ccc(S(=O)(=O)Nc2ccc3cn[nH]c3c2)cc1[N+](=O)[O-]`, for which the activation was -0.37%. On to `CC(C)(C(=O)N1CCC1(C)C(=O)NS(=O)(=O)c1ccc(Br)cc1)c1ccccc1` (centres undefined), for which the activation was -0.16%. As to `O=C(NCc1ccccc1)C1CCCN(c2nc3ccsc3c(=O)s2)C1` (centres undefined), the activation is 8.43% (active). Under `CCCC/C=C/c1cccc2nncn12` stands 0.76%; under `COc1ccc(/C=C/C(=O)OCC(=O)NC2CCCCCC2)cc1OC`, 0.56%. In the case of `CC1(Cc2cccc(C#N)c2)C(=O)Nc2ccc(-c3cccc(C(F)(F)F)c3)cc21` (centres undefined) it was 1.34%; in that of `COc1ccccc1-c1cc(NC(C)=O)c2ncc(-c3ccc(F)cc3)n2c1`, 10.3% (active).

As for `COc1ccc(CN2CCC(C)(Oc3cccc(F)c3)C2)c2ccccc12` (centres undefined), the activation was 0.37%. Regarding `CC1CCCC(NC(=O)c2cc(-c3ccncc3)nc3ccccc23)C1C` (centres undefined), the activation was 8.93% (active). Under `NC(c1csc(NC(=O)Nc2ccccc2Oc2ccccc2)n1)c1ccccc1Cl` (centres undefined) stands 5.13%. Consider `COc1cccc(NC(=O)Nc2ccc(F)cc2)c1`, for which the activation is 1.45%. Under `CC1(C(=O)NCc2ccc(F)c(F)c2)Cc2c(-c3ccc4c(c3)OCO4)ccnc2O1` (centres undefined) stands -2.86%; under `Cc1ccc(CCC(=O)Nc2ncc(Cc3cc(Cl)ccc3Cl)s2)o1`, 10.3% (active).

With `O=C(COc1ccc(/C=N/NC(=O)c2ccc(O)cc2)cc1)Nc1ccc([N+](=O)[O-])cc1`, the activation was 2.23%. Under `CCc1cc2c(N3CCN(c4nnc(CC)s4)CC3)ncnc2s1` stands 1%. In the case of `C=CCn1c(CNC(=O)c2ccco2)nnc1SCC(=O)c1ccc(OC)cc1` it was -1.26%; in that of `CCCNC(=O)C1(C)CCN(Cc2csc(-c3ccc(Cl)cc3)n2)C1` (centres undefined), -0.8%. Under `CCN1CCC(O)(/C=C/c2ccc(C)cc2)C(C(=O)/C=C/c2ccc(C)cc2)C1` (centres undefined) stands -1.73%; under `COc1ccc(CNC(=O)c2ccc(Br)s2)cc1OC`, -3.45%; under `O=C(NCc1ccccc1Cl)c1csc([C@@H]2O[C@H](CO)[C@@H](O)[C@H]2O)n1`, -0.25%.

Turning to `O=C(COC(=O)CCCN1C(=O)c2cccc3cccc(c23)C1=O)NC1CCS(=O)(=O)C1` (centres undefined), the activation is 0.21%. As to `CCCNC(=O)C1(C)CCN(C(=O)c2ccccc2OC(F)(F)F)C1` (centres undefined), the activation is 0.4%. On to `CCN1CCC2(CC1)N=C(c1ccc(F)cc1)C(=S)N2C(=O)c1ccc(C)cc1`, for which the activation was 11.5% (active). `CC(O)(c1cccc(F)c1)c1nc(-c2ccc3c(c2)OCO3)cs1` (centres undefined): the activation is 3.56%. Under `Cc1ccc(-c2nn(-c3ccccc3)cc2/C=C2\SC(=S)N(CCCCCC(=O)O)C2=O)o1` stands 8.64% (active); under `CC1(C(=O)NS(=O)(=O)c2ccc(Cl)cc2)CCN1C(=O)CC1CCCC1` (centres undefined), 1.72%; under `CCNC(=O)C1(C)CCCN(Cc2noc(-c3ccccc3OC)n2)C1` (centres undefined), 0.8%. Under `Cc1ccccc1CN1C(=O)c2ccccc2Sc2ccc(C(=O)NCCCN3CCOCC3)cc21` stands 3.09%; under `CCc1nc2c(OCc3ccc(Cl)cc3Cl)cccn2c1N(C)C(=O)C(C)C`, -0.09%. Take `Fc1ccc(-c2csc(-c3ccc(C4SCCS4)cc3)n2)cc1F`: the activation is 1.21%. In the case of `CC1(C(=O)NS(=O)(=O)c2ccc3ccccc3c2)CCN1C(=O)C1(c2ccc(Cl)cc2)CCC1` (centres undefined), the activation is -0.24%. As for `S=C(Nc1ccccc1)Nc1ccc2ccccc2c1`, the activation was 0.79%. Turning to `Clc1ccccc1Nc1nc(NCc2cccs2)nc2ccsc12`, the activation is 15.7% (active).

`O=C(/C=C/c1c(Cl)cccc1Cl)NCc1ccccc1`: the activation was 19.2% (active).

With `COc1cccc(Cn2cc(/C=N/NC(=O)c3cc(O)cc(O)c3)c3ccccc32)c1`, the activation was -2.32%. Under `O=C(COC(=O)Cn1cnc2ccccc21)Nc1cccc2c1C(=O)c1ccccc1C2=O` stands -2.17%; under `CCCCOc1ccc(NC(=O)CSCC(=O)OCC)cc1`, 0.02%; under `COc1ccccc1NC(=O)Nc1nnc(Cc2ccc(F)cc2)s1`, 13.2% (active). On to `Cc1ccc(NC(=O)Nc2ccccc2)c(Br)c1`, for which the activation was 21.9% (active).

`O=C(COC(=O)c1ccccc1)Nc1ccccc1Sc1ccccc1`: the activation is -0.01%. On to `CCc1cccc(NC(=S)N(CCN(C)C)C2CCN(C(C)C)CC2)c1`, for which the activation is -0.19%. For the molecule `CC(=O)c1cccc(-c2cnc3c(NC=O)cc(-c4ccccc4Oc4ccccc4)cn23)c1`, the activation is 3.06%.

As for `COc1ccc(-n2nnc3c(=O)n(CC(=O)N4CCC(Cc5ccccc5)CC4)cnc32)cc1`, the activation was 3.13%.

Turning to `CCc1nc2c(OCc3ccc(F)c(F)c3)cccn2c1N(C)C(=O)c1ccco1`, the activation is 1.17%. Under `CC(C)OC(=O)c1ccc(NCc2cc(O)ccc2O)cc1Cl` stands -0.65%; under `Cc1nc(C(F)(F)F)ccc1C(=O)N1CCC1(C)C(=O)NS(=O)(=O)c1ccc(F)cc1F` (centres undefined), 1.24%. Under `CN1CCN(C(=O)c2ccc(-c3cc4nc(NCc5cccnc5)n(C)c(=O)c4s3)cc2)CC1` stands -1.19%; under `Cn1c(SCC(=O)Nc2cccc(NC(=O)c3cccs3)c2)nnc1-c1ccncc1`, 0.46%.

The values above are taken from PubChem BioAssay AID540308 (The Scripps Research Institute Molecular Screening Center, 2011).
